# Source: PubChem BioAssay (NCATS)
# Where “and” joins values, the source holds several entries; their conditions need not be identical. Equal entries are not always repeated. Inconclusive results are not listed. A call without a number means that no potency is given here. Calls of active or inactive are those of the source. Calls follow the shape of the dose curve; as a rule, active = well fitted curve in the direction sought with a large enough effect; inconclusive = small, poorly fitted or top-dose-only effect, or another doubt; inactive = no such curve, though single readings can be large; an effect the other way counts as inactive or inconclusive.
# Assay: qHTS of pediatric cancer cell lines to identify multiple opportunities for drug repurposing: Primary screen for DAOY cells (AID 1347090); also: nearly all actives have a fitted effect of over 55% in size
# Conditions: DAOY medulloblastoma viability, CellTiter-Glo luminescence, 48 h; series mostly up to 46 µM
# In short: (§1)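 Cell viability, CellTiter-Glo luminescence; 500-1,000 cells/well, 8- or 11-point titration, 48 h compound exposure at 37 degrees C, 5% CO2. Controls: DMSO neutral, bortezomib 2.3 µM final as positive.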
# Potency is read from the fitted curve at half-maximal effect.
row,Structure (SMILES),Potency
1,C[C@@H]1CC(=O)NN=C1c1ccc(NN=C(C#N)C#N)cc1,26.6 µM (active)
2,CS(=O)(=O)Nc1ccc([N+](=O)[O-])cc1Oc1ccccc1,inactive
3,Cn1c(=O)c2c(ncn2C)n(C)c1=O,inactive
4,CC(=O)OCC(CCn1cnc2cnc(N)nc21)COC(C)=O,inactive
5,CN(Cc1cnc2nc(N)nc(N)c2n1)c1ccc(C(=O)N[C@@H](CCC(=O)O)C(=O)O)cc1,0.0266 µM (active)
6,CC(C)C(=O)Nc1ccc([N+](=O)[O-])c(C(F)(F)F)c1,4.69 µM (active)
7,CC[C@@]1(O)C(=O)OCc2c1cc1n(c2=O)Cc2cc3c(CN(C)C)c(O)ccc3nc2-1,53.1 nM (active) and 296 nM (active)
8,COc1ccc(CCN(C)CCCC(C#N)(c2ccc(OC)c(OC)c2)C(C)C)cc1OC (stereo unspecified),inactive
9,CC1(CN2CCC(n3c(=O)[nH]c4ccccc43)CC2)OCc2ccccc2-n2cccc21 (stereo unspecified),inactive
10,CC1COc2c(N3CCN(C)CC3)c(F)cc3c(=O)c(C(=O)O)cn1c23 (stereo unspecified),inactive
11,CCOC(=O)Nc1ccc(NCc2ccc(F)cc2)nc1N,inactive
12,CC(C)(C)C(=O)Oc1ccc(S(=O)(=O)Nc2ccccc2C(=O)NCC(=O)O)cc1,inactive
13,Cn1ccc2cc3c(cc21)CCN3C(=O)Nc1cccnc1,inactive
14,CC[N+](CC)(CC)CCOc1cccc(OCC[N+](CC)(CC)CC)c1OCC[N+](CC)(CC)CC,inactive
15,Clc1ccc2nsnc2c1NC1=NCCN1,inactive

# Assay: qHTS of pediatric cancer cell lines to identify multiple opportunities for drug repurposing: Primary screen for SJ-GBM2 cells (AID 1347091)
# Conditions: SJ-GBM2 viability, CellTiter-Glo luminescence, 48 h; series mostly up to 46 µM
# In short: as §1
row,Structure (SMILES),Potency
1,CS(=O)(=O)Nc1ccc([N+](=O)[O-])cc1Oc1ccccc1,inactive
2,CS(=O)(=O)CCNCc1ccc(-c2ccc3ncnc(Nc4ccc(OCc5cccc(F)c5)c(Cl)c4)c3c2)o1,10.5 µM (active)
3,CC(C(=O)O)c1cccc(C(=O)c2ccccc2)c1 (stereo unspecified),inactive
4,Cn1c(=O)c2c(ncn2C)n(C)c1=O,inactive
5,Nc1nnc(-c2cccc(Cl)c2Cl)c(N)n1,inactive
6,CC(=O)OCC(CCn1cnc2cnc(N)nc21)COC(C)=O,inactive
7,CN(Cc1cnc2nc(N)nc(N)c2n1)c1ccc(C(=O)N[C@@H](CCC(=O)O)C(=O)O)cc1,47.3 nM (active) and 41.8 nM (active)
8,CC[C@@]1(O)C(=O)OCc2c1cc1n(c2=O)Cc2cc3c(CN(C)C)c(O)ccc3nc2-1,94.4 nM (active) and 52.6 nM (active)
9,COc1ccc(CCN(C)CCCC(C#N)(c2ccc(OC)c(OC)c2)C(C)C)cc1OC (stereo unspecified),inactive
10,CC1(CN2CCC(n3c(=O)[nH]c4ccccc43)CC2)OCc2ccccc2-n2cccc21 (stereo unspecified),inactive
11,Cc1cnc(C(=O)NCCc2ccc(S(=O)(=O)NC(=O)NC3CCCCC3)cc2)cn1,inactive
12,Cc1cn([C@H]2C[C@H](N=[N+]=[N-])[C@@H](CO)O2)c(=O)[nH]c1=O,inactive
13,CC1COc2c(N3CCN(C)CC3)c(F)cc3c(=O)c(C(=O)O)cn1c23 (stereo unspecified),inactive
14,CCOC(=O)Nc1ccc(NCc2ccc(F)cc2)nc1N,inactive
15,O=C1Cc2cc(CCN3CCN(c4nsc5ccccc45)CC3)c(Cl)cc2N1,inactive
16,CN1CCC(=C2c3ccccc3CC(=O)c3sccc32)CC1,inactive
17,Cc1ccc(-c2cc(C(F)(F)F)nn2-c2ccc(S(N)(=O)=O)cc2)cc1,inactive
18,CC(C)(C)C(=O)Oc1ccc(S(=O)(=O)Nc2ccccc2C(=O)NCC(=O)O)cc1,inactive
19,CC#C[C@]1(O)CC[C@H]2[C@@H]3CCC4=CC(=O)CCC4=C3[C@@H](c3ccc(N(C)C)cc3)C[C@@]21C,1.05 µM (active)
20,OCCN1CCN(CCCN2c3ccccc3Sc3ccc(C(F)(F)F)cc32)CC1,20.9 µM (active)
21,CC1(C)O[C@H]2CC(=O)OC[C@]23[C@H]2CC[C@@]4(C)[C@H](c5ccoc5)OC(=O)[C@H]5O[C@]54[C@]2(C)C(=O)C[C@@H]13,inactive
22,Clc1ccc2c(c1)C(N1CCNCC1)=Nc1ccccc1O2,inactive
23,CN(C)C(=N)N=C(N)N,inactive
24,Clc1ccc(C(c2ccccc2Cl)C(Cl)Cl)cc1 (stereo unspecified),inactive
25,Cn1ccc2cc3c(cc21)CCN3C(=O)Nc1cccnc1,inactive
26,CC[N+](CC)(CC)CCOc1cccc(OCC[N+](CC)(CC)CC)c1OCC[N+](CC)(CC)CC,inactive
27,CN(CCOc1ccc(NS(C)(=O)=O)cc1)CCc1ccc(NS(C)(=O)=O)cc1,inactive
28,Clc1ccc2nsnc2c1NC1=NCCN1,inactive
29,CN(C)CCCN1c2ccccc2CCc2ccc(Cl)cc21,23.7 µM (active)

# Assay: qHTS of pediatric cancer cell lines to identify multiple opportunities for drug repurposing: Primary screen for A673 cells (AID 1347092); also: nearly all actives have a fitted effect of over 45% in size
# Conditions: A673 Ewing sarcoma viability, CellTiter-Glo ATP luminescence, 48 h; series mostly up to 46 µM
# In short: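 A673 cells (500-1,000 cells/well in growth media) were pre-incubated 5 h at 37 degrees C, then exposed to compounds for 48 h. Viability was read as CellTiter-Glo luminescence; concentration-response curves came directly from the primary screen.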
row,Structure (SMILES),Potency
1,C[C@@H]1CC(=O)NN=C1c1ccc(NN=C(C#N)C#N)cc1,23.5 µM (active)
2,CS(=O)(=O)Nc1ccc([N+](=O)[O-])cc1Oc1ccccc1,inactive
3,CS(=O)(=O)CCNCc1ccc(-c2ccc3ncnc(Nc4ccc(OCc5cccc(F)c5)c(Cl)c4)c3c2)o1,74.3 nM (active) and 21.1 µM (active)
4,Cn1c(=O)c2c(ncn2C)n(C)c1=O,inactive
5,CC(C)NCC(O)c1ccc(O)c(O)c1 (stereo unspecified),1.18 µM (active)
6,Nc1nnc(-c2cccc(Cl)c2Cl)c(N)n1,inactive
7,CC(=O)OCC(CCn1cnc2cnc(N)nc21)COC(C)=O,inactive
8,CN(Cc1cnc2nc(N)nc(N)c2n1)c1ccc(C(=O)N[C@@H](CCC(=O)O)C(=O)O)cc1,4.2 nM (active) and 59 nM (active)
9,CC(C)C(=O)Nc1ccc([N+](=O)[O-])c(C(F)(F)F)c1,0.0118 µM (active)
10,CN1CCN(CCCN2c3ccccc3Sc3ccc(Cl)cc32)CC1,9.35 µM (active)
11,CC[C@@]1(O)C(=O)OCc2c1cc1n(c2=O)Cc2cc3c(CN(C)C)c(O)ccc3nc2-1,26.6 nM (active) and 118 nM (active)
12,COc1ccc(CCN(C)CCCC(C#N)(c2ccc(OC)c(OC)c2)C(C)C)cc1OC (stereo unspecified),inactive
13,Cc1cnc(C(=O)NCCc2ccc(S(=O)(=O)NC(=O)NC3CCCCC3)cc2)cn1,inactive
14,COc1cc2nc(N3CCN(C(=O)C4COc5ccccc5O4)CC3)nc(N)c2cc1OC (stereo unspecified),18.7 µM (active)
15,Cc1ccc(-c2cc(C(F)(F)F)nn2-c2ccc(S(N)(=O)=O)cc2)cc1,inactive
16,CC(C)(C)C(=O)Oc1ccc(S(=O)(=O)Nc2ccccc2C(=O)NCC(=O)O)cc1,inactive
17,CC#C[C@]1(O)CC[C@H]2[C@@H]3CCC4=CC(=O)CCC4=C3[C@@H](c3ccc(N(C)C)cc3)C[C@@]21C,26.6 µM (active) and 118 nM (active)
18,OCCN1CCN(CCCN2c3ccccc3Sc3ccc(C(F)(F)F)cc32)CC1,18.7 µM (active)
19,CC1(C)O[C@H]2CC(=O)OC[C@]23[C@H]2CC[C@@]4(C)[C@H](c5ccoc5)OC(=O)[C@H]5O[C@]54[C@]2(C)C(=O)C[C@@H]13,inactive
20,Clc1ccc2c(c1)C(N1CCNCC1)=Nc1ccccc1O2,inactive
21,CN(C)C(=N)N=C(N)N,inactive
22,Clc1ccc(C(c2ccccc2Cl)C(Cl)Cl)cc1 (stereo unspecified),23.5 µM (active)
23,Cn1ccc2cc3c(cc21)CCN3C(=O)Nc1cccnc1,11.8 µM (active)
24,CC[N+](CC)(CC)CCOc1cccc(OCC[N+](CC)(CC)CC)c1OCC[N+](CC)(CC)CC,inactive
25,CN(CCOc1ccc(NS(C)(=O)=O)cc1)CCc1ccc(NS(C)(=O)=O)cc1,inactive
26,Clc1ccc2nsnc2c1NC1=NCCN1,inactive
27,CN(C)CCCN1c2ccccc2CCc2ccc(Cl)cc21,0.469 µM (active)
